{"source": "PubChem BioAssay (NCATS)", "note": "Results filed as inconclusive are left out. Active and inactive are the calls of the source. The call rests on the fitted dose curve. Potency means the concentration at half of the fitted maximal effect.", "data": [{"assay": "Primary qHTS to identify inhibitors of SARS-CoV-2 cell entry (AID 1645846); further: nearly all actives have a fitted effect of over 45% in size", "conditions": "SARS-CoV-2 pseudovirus cell entry assay, luminescence; activity change, negative = inhibition: at 57.1 µM (top of the series) unless noted; series mostly up to 57.1 µM", "summary_of_the_method": "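Luminescence readout (Bright-Glo luciferase) 48 h after pseudoparticle addition. HEK293-ACE2 cells, 1500/well; compound pre-incubation 1 h; Normalized to spike PP and bald PP.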", "units": {"activity change, negative = inhibition": "%"}, "values": [{"compound": "CCN(CC)CCCCNc1ncc2c(n1)N(C)C(=O)N(c1c(Cl)c(OC)cc(OC)c1Cl)C2", "Potency": "6.31 µM (active)"}, {"compound": "N#CNC(=NCCCCCCOc1ccc(Cl)cc1)Nc1ccncc1", "activity change, negative = inhibition": -97}, {"compound": "CCc1ccc(/C=C2/SC(=S)NC2=O)cc1", "Potency": "31.6 µM (active)"}, {"compound": "CCCn1c(=O)c2[nH]c(-c3cnn(Cc4cccc(C(F)(F)F)c4)c3)nc2n(CC)c1=O", "activity change, negative = inhibition": -10.8}, {"compound": "COC(=O)Nc1ccc(-c2nc(N3CCOCC3)c3cnn(C4CCN(Cc5cccnc5)CC4)c3n2)cc1", "Potency": "6.31 µM (active)"}, {"compound": "CN1CCc2c(c3ccccc3n2Cc2ccc(C(=O)NO)cc2)C1", "activity change, negative = inhibition": -18.9}, {"compound": "CNC(=O)c1c(F)cccc1Nc1nc(Nc2cc3c(cc2OC)CCN3C(=O)CN(C)C)nc2[nH]ccc12", "Potency": "20 µM (active)"}]}]}
